The values that follow come from ChEMBL document CHEMBL4513216, “Probing the Open Global Health Chemical Diversity Library for Multistage-Active Starting Points for Next-Generation Antimalarials” (ACS Infect Dis, 2020).

Structures are written as SMILES. Out of some 69,000 compounds screened, about 8,600 (12%) showed an effect of 50% or more. The sample as a whole holds a higher share of strong results than the screen did.

The assay has as its system Plasmodium berghei. Briefly: Screen against P. berghei liver stage (PbLuc), transformed with Luciferase, at 10uM. It counts as functional, HepG2. The conditions noted are these: tested at 10 uM.
As to `CCN(Cc1nonc1C)C(=O)c1cc(C(F)(F)F)nn1C`, the INHIBITION was 29.9%.
As to `COC(=O)CN1CCCn2nc(CCC(=O)N3CCCC3)cc2C1`, the INHIBITION is listed as 32.4%.
Under `O=C(c1cc(-n2cnnn2)ccc1Cl)N1CCN(c2ccccc2)CC1` stands 10.1%.
Regarding `Cc1cnn(CC2CN(Cc3nc(-c4cccnc4)no3)CCO2)c1` (stereo not given), the INHIBITION was -4.94%.
For the compound `Cc1csc(N2CCN(CC(=O)Nc3cc(C)nn3C)CC2C)n1` (stereo not given), the INHIBITION was found to be 12.96%.
`O=C(c1cccnc1O)N1CCOC(c2ccc(Cl)cc2)C1` (stereo not given): the INHIBITION is reported as 68.6%.
Regarding `Cc1cc2n(n1)[C@@H](C(F)(F)F)C[C@@H](C1CCCN(C(=O)C(C)C)C1)N2` (stereo not given in full), the INHIBITION worked out at 1.5%.
As for `FC(F)(F)c1[nH]nc2c1CN(Cc1ccccc1)CC2`, the INHIBITION was 84.2%.
Take `CC(C)Cc1noc(CN2CCN(CCO)CC2)n1`: the INHIBITION is on record as 48.9%.
Take `CC1CCc2n[nH]c(C(=O)NCCCc3ccccn3)c2C1` (stereo not given): the INHIBITION is recorded as -41.8%.
Consider `COc1ccc(-c2nc(CNC3CCc4nc(C)nn4C3)no2)cc1` (stereo not given), for which the INHIBITION is reported as 56.6%.
Consider `O=C1CCCN1C1CCCN(CCOc2ccc(F)cc2)C1` (stereo not given), for which the INHIBITION came out at 31.2%.
With `CC(C)CN(Cc1ccc(-n2cncn2)cc1)Cc1ccccn1`, the INHIBITION worked out at 34.9%.
Turning to `CSCCCN1CCCC1c1noc(C(C)C)n1` (stereo not given), the INHIBITION was 1.18%.
The figure for `CCN(CC)C(=O)CCCNC(=O)c1csc(NC2CC2)n1` is 28%; for `CCn1ncc2c1CCCC2NCc1cc(OC)cc(OC)c1` (stereo not given) it is 37.9%.
As for `COc1cccnc1NC(=O)c1ccc(COCC(F)(F)F)cc1`, the INHIBITION is reported as 62.4%.
The figure for `Cc1ccc(C(=O)N2CCC(Oc3c(C)cccc3C)CC2)c(=O)[nH]1` is -1.25%; for `Cn1c(N)c2c(=O)n(C)c(-c3ccc(Cl)cc3)cc2c(C#N)c1=O` it is -26.3%.
As to `COCC(=O)N(C)Cc1cccc(Cl)c1`, the INHIBITION was 15%.
For the compound `COc1ccc(C[C@H]2CNCC[C@H]2OC)cc1`, the INHIBITION came to 1.34%.
Regarding `Cc1nc(C(C)(C)NC(=O)Nc2cccc(C#N)c2)no1`, the INHIBITION was -4.74%.
As to `CC(=O)N(Cc1ncc(C)o1)C1CCN(Cc2ccccc2C#N)C1` (stereo not given), the INHIBITION is listed as 9.64%.
In the case of `c1cc(CN2CCCCC2c2ccc(Nc3cnccn3)nc2)ccn1` (stereo not given), the INHIBITION came to 43.1%.
The figure for `COc1ccc(C[C@H]2CN(C(=O)c3ncccn3)CC[C@@H]2OC)cc1` is 27.2%.
For `Cc1cc(N2CC(c3n[nH]c4nccnc34)C2)ncn1`, the INHIBITION is given as 18.3%.
Take `CS(=O)(=O)N1CCC2(CC1)CC(NCC1CC1)c1ccccc12` (stereo not given): the INHIBITION came to 59.3%.
With `Cc1cc(S(=O)(=O)N2CCCN3CCCC3C2)ccc1F` (stereo not given), the INHIBITION was 88.1%.
As for `O[C@H]1[C@H](NCCc2ccccn2)c2ccccc2C12CCNCC2`, the INHIBITION came out at 28.7%.
Consider `NCCCn1nc(C(F)(F)F)c2c1CCC2`, for which the INHIBITION was found to be 27.8%.
For the compound `c1cncc(CN2CCn3c(Cn4cncn4)cnc3C2)c1`, the INHIBITION is 31.1%.
As for `Cc1ccc(-c2nc(CN3CCCCC3Cn3cncn3)no2)cc1` (stereo not given), the INHIBITION was 21.5%.
For the compound `Cc1ccc2c(c1)[C@@H](CC(=O)N1CCOCC1)CCO2`, the INHIBITION is recorded as 14.5%.
Regarding `NS(=O)(=O)NCc1cc(-c2ccc(C(F)(F)F)cc2)n[nH]1`, the INHIBITION stood at 57.5%.
With `C[C@@H]1CN(CC(C)(C)N2CCCCC2)C[C@@]1(O)C1CC1`, the INHIBITION was 31.7%.
As for `c1ccc(CN2CCc3ncnc(-c4ccoc4)c3CC2)nc1`, the INHIBITION stood at 12.4%.
With `Cn1cc(CNC2CCc3c(ccc(=O)n3C)C2)cn1` (stereo not given), the INHIBITION worked out at 18.6%.
In the case of `COCC1c2c(cnn2C)CCN1Cc1ccc(C)o1` (stereo not given), the INHIBITION stood at 34.4%.
With `O=C(CN1CCc2c(ncn2C2CC2)C1)NC1CCOCC1`, the INHIBITION was found to be 5.7%.
As to `Cc1cc2[nH]c(=O)oc2cc1S(=O)(=O)N1CCCC(N(C)C)CC1` (stereo not given), the INHIBITION worked out at 11.6%.
As to `Cc1cc(N(C)C)nc(N2CCn3c(C)nnc3C2)n1`, the INHIBITION stood at 51.1%.
`CNC(=O)c1cc2c(nc1N(C)C)CCN(c1ncccn1)CC2`: the INHIBITION is reported as 63.8%.
Regarding `Cc1c(Br)cnn1CCC(=O)N(C)Cc1c(Cl)cnn1C`, the INHIBITION is listed as 32.2%.
Turning to `Cc1nccn1Cc1nnc(C2CCN(c3ccncc3F)CC2)n1C`, the INHIBITION is reported as -21.9%.
As to `CCN(Cc1ccc2c(c1)OCCO2)C(=O)Cn1cccnc1=O`, the INHIBITION is 37.9%.
Under `CCOc1ncccc1NC(=O)N1CCC(CN2CCOCC2)CC1` stands 31.65%.
Regarding `CN(Cc1ccncc1)C1CCC[C@@H]2CN(c3ncccn3)C[C@H]12` (stereo not given in full), the INHIBITION was -22.7%.
Regarding `O=C(CCNC(=O)c1ccoc1)Nc1cc(F)cc(F)c1`, the INHIBITION is recorded as 54.5%.
For the compound `c1ccc2oc(CN3CCCCC3Cn3cncn3)nc2c1` (stereo not given), the INHIBITION is on record as 55.4%.
For the compound `NCc1cnn(-c2ccccc2C(=O)NCCc2ccncc2)c1`, the INHIBITION worked out at 8.72%.
For `CCc1nnc(CN2CC(n3cccn3)C2)o1`, the INHIBITION is recorded as -110%.
For `N#CCCN(Cc1cccnc1)C(=O)c1cc(Cl)c[nH]1`, the INHIBITION turned out to be 30.3%.
For the compound `CC(Cn1cccn1)NC(=O)c1ccsc1` (stereo not given), the INHIBITION is on record as 15.7%.
On to `c1cncc(-c2nnn3c2COCC(CNCC2CCOCC2)C3)c1` (stereo not given), for which the INHIBITION is 41.6%.
`Cc1n[nH]c(C)c1CCCNCc1cn(CCC(N)=O)c2ccccc12`: the INHIBITION is reported as 66.7%.
Regarding `CC(NCCCN1CCCC1=O)c1ccc(F)cc1N(C)C` (stereo not given), the INHIBITION is -2.75%.
Turning to `CCOC(=O)c1cccc(N2CCCC3(CCC(=O)N(C4CC4)C3)C2)n1` (stereo not given), the INHIBITION was 28.7%.
`CC(C)c1cc(=O)[nH]c(-n2nc(C3CC3)cc2N)n1`: the INHIBITION stood at 97%.
In the case of `O=C(CSC1=NS(=O)(=O)c2cc(F)ccc2N1)Nc1ccc(Cl)cc1`, the INHIBITION is listed as 3.52%.
On to `CC(C)CN1C[C@@H]2CN(c3cnccn3)C[C@@H]2C1=O`, for which the INHIBITION was 21.3%.
`OC(COCc1ccccc1)CSc1nnc(C2CC2)n1C1CC1` (stereo not given): the INHIBITION is listed as 52.8%.
Take `Cc1noc(CCCC(=O)N2CCCCC2CNS(C)(=O)=O)n1` (stereo not given): the INHIBITION is reported as 49.7%.
With `CCO[C@H]1CCN(S(=O)(=O)c2cn(C)cn2)[C@H]1Cc1ccccc1`, the INHIBITION is -55.5%.
With `Cc1cccc(-c2nc(C)nn2CC(=O)NC(C)C2CC2)c1` (stereo not given), the INHIBITION is recorded as 33.3%.
`CC(=O)N1CCCC(c2ccc(CO)c(-c3c(C)noc3C)n2)C1` (stereo not given): the INHIBITION was 18.4%.
Under `Cc1cccc(C(C)C)c1NC(=O)NCCN(C(C)C)C(C)C` stands 56%; under `CNCc1cc(F)ccc1Oc1ccc(Cl)cc1`, 35.2%.
The figure for `COCCN(C)C[C@@H]1CN(C(=O)c2ccc(=O)n(C)c2)C[C@@H]1CO` is 57.2%.
With `CC1CCN(CC(=O)N(C)CCc2noc(C3CC3)n2)C1=O` (stereo not given), the INHIBITION was -22.1%.
Regarding `CCN1C[C@@H]2[C@@H](OC)CCN(S(=O)(=O)c3ccccc3F)[C@@H]2C1`, the INHIBITION is recorded as 21.6%.
